Common to all, as to experiment: DAPPL (digital affinity profiling via proximity ligation, sequencing); 10 mM Tris-HCl pH 7.5, 50 mM NaCl, 1 mM DTT, 4% glycerol, room temperature, 30 min; GST-TFs on glutathione beads, 16-mer random dsDNA library, 0.1% formaldehyde crosslink after washing; high values mean tight binding
Common to all, as to details: protein: recombinant; tags: N-terminal GST; dsDNA, one strand shown

One assay has as its target T1, ERF (Homo sapiens, UniProt P50548 1-548).
T1 sequence: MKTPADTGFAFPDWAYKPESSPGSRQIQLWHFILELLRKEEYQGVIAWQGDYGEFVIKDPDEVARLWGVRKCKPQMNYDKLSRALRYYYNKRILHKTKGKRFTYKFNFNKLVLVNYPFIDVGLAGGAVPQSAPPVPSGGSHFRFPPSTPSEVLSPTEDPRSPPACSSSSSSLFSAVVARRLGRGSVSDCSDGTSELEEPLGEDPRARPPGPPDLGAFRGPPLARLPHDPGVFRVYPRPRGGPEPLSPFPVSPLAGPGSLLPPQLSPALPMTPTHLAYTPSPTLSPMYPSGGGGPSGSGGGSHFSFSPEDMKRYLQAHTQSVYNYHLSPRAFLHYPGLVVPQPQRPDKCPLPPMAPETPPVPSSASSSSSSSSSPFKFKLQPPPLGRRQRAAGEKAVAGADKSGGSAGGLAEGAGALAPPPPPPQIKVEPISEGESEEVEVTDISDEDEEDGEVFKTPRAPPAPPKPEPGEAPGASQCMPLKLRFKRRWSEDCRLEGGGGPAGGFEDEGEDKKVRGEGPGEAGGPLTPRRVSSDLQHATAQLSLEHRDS
An outline of the steps: (§1)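 Human transcription factors carrying a GST fusion were produced in yeast, bound to glutathione beads, tagged with DNA barcodes and pooled together with a tag-only sample. Each pool was held with 200 nmole of a random double-stranded 16-mer DNA library in Tris/NaCl/DTT/glycerol buffer for 30 min at room temperature, then washed, crosslinked in 0.1% formaldehyde, proximity-ligated with BsaI/T4 ligase (1 h, 37 °C), PCR-amplified and sequenced on an Illumina NextSeq500. Binding signal is the read frequency of each hexamer for a given factor divided by its frequency in the tag-only sample.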

In another assay the target is T2, ETV3L (Homo sapiens, UniProt Q6ZN32 1-361).
T2 sequence: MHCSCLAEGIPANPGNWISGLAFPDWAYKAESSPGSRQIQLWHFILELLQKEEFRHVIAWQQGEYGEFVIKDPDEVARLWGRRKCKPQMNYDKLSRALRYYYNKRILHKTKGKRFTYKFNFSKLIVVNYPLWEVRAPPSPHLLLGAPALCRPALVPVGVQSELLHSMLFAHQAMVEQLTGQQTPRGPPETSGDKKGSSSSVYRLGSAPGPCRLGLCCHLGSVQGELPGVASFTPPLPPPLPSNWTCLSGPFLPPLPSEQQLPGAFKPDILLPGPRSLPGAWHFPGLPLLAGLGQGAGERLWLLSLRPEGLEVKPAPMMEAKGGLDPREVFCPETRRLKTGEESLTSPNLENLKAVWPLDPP
The procedure, abridged: as §1

The next assay concerns the target T3, ETS2 (Homo sapiens, UniProt P15036 1-469).
T3 sequence: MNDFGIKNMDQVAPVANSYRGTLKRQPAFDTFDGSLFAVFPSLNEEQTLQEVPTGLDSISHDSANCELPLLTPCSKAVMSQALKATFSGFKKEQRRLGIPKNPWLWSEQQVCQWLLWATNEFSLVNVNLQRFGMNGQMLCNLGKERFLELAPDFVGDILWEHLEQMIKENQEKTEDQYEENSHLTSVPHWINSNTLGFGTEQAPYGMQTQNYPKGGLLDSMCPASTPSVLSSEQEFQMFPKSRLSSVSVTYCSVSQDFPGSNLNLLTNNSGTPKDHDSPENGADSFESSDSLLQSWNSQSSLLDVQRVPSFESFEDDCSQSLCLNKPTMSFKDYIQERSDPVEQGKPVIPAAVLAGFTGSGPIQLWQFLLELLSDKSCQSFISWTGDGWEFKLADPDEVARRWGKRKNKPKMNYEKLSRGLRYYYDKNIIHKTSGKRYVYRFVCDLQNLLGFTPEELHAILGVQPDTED
The procedure, abridged:
as §1

For a further assay, the target named is T4, SPDEF (Homo sapiens, UniProt O95238 1-335).
T4 sequence: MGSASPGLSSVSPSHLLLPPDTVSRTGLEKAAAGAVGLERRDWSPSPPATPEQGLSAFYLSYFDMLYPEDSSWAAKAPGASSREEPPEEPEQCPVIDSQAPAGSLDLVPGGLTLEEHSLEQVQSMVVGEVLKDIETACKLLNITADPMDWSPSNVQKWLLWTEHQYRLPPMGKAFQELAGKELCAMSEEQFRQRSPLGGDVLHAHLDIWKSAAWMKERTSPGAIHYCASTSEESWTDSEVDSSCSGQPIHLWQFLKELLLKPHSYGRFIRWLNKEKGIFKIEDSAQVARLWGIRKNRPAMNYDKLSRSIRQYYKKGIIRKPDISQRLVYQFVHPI
An outline of the steps:
as §1

The target in the next assay is T5, ETV7 (Homo sapiens, UniProt Q9Y603 1-341).
T5 sequence: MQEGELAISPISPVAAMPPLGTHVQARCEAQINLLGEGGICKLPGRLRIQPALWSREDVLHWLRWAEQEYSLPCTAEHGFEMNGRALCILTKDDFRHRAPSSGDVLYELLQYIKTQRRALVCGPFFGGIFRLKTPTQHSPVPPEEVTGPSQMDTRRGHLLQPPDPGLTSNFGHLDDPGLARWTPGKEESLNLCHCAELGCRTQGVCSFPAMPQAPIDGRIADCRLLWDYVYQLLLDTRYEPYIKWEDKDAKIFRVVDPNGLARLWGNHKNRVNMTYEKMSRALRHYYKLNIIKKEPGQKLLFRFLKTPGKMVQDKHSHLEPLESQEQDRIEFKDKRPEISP
The procedure, abridged:
as §1

In the next assay the target is T6, ELF5 (Homo sapiens, UniProt Q9UKW6-2 1-255).
T6 sequence: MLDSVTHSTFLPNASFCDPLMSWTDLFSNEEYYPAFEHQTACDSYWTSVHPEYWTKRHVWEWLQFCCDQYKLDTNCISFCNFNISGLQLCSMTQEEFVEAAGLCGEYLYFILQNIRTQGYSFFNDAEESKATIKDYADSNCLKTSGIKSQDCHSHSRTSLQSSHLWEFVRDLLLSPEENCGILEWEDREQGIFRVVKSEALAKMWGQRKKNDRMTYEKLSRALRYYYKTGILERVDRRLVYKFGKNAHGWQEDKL
The procedure, abridged: as §1

Another assay has as its target T7, ETV3 (Homo sapiens, UniProt P41162-2 1-143).
T7 sequence: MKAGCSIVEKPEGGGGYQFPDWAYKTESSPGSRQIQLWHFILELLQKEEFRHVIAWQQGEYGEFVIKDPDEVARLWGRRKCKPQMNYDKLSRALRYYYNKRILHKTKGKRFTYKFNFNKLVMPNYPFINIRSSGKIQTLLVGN
The procedure, abridged: as §1

A further assay concerns the target ETV6 (Homo sapiens, UniProt P41212 1-452). An outline of the steps:
as §1

Sequence of ETV6 (P41212 whole entry): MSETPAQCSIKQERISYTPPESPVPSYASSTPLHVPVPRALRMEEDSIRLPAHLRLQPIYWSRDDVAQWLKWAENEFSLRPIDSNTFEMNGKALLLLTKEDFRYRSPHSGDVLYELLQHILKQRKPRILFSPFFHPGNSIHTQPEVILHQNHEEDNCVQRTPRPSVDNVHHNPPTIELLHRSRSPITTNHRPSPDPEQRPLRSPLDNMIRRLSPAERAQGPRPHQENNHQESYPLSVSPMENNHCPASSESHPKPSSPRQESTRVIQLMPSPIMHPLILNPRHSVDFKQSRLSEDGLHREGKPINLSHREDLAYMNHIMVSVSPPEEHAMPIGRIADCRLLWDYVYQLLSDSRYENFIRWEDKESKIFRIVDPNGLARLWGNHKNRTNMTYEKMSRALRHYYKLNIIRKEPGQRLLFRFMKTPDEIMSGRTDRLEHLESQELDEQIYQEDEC

In the case of ATGGAT, the binding signal with ERF is 1.09 fold enrichment (6-mer frequency, TF over GST control); with ETV3L, 1.16 fold enrichment (6-mer frequency, TF over GST control); in the assay with ETS2, 1.09 fold enrichment (6-mer frequency, TF over GST control); with SPDEF, 1.01 fold enrichment (6-mer frequency, TF over GST control); with ETV7, 1.16 fold enrichment (6-mer frequency, TF over GST control); with ELF5, 1.06 fold enrichment (6-mer frequency, TF over GST control). Moreover, the binding signal was 1.11 fold enrichment (6-mer frequency, TF over GST control) in the assay with ETV3 and 1.09 fold enrichment (6-mer frequency, TF over GST control) with ETV6.
Turning to ATTCGC, the binding signal with ERF was 1.24 fold enrichment (6-mer frequency, TF over GST control); in the assay with ETV3L, 1.23 fold enrichment (6-mer frequency, TF over GST control); in the assay with ETS2 it was 1.15 fold enrichment (6-mer frequency, TF over GST control); with SPDEF, 1.26 fold enrichment (6-mer frequency, TF over GST control); with ETV7 it was 1.12 fold enrichment (6-mer frequency, TF over GST control); with ELF5, 1.18 fold enrichment (6-mer frequency, TF over GST control). In addition, the binding signal with ETV3 is 1.23 fold enrichment (6-mer frequency, TF over GST control); with ETV6 it was 1.25 fold enrichment (6-mer frequency, TF over GST control).
With TCTGAT, the binding signal in the assay with ERF is 1.22 fold enrichment (6-mer frequency, TF over GST control); with ETV3L, 1.29 fold enrichment (6-mer frequency, TF over GST control); with ETS2 it was 1.29 fold enrichment (6-mer frequency, TF over GST control); with SPDEF, 1.22 fold enrichment (6-mer frequency, TF over GST control); with ETV7 it was 1.23 fold enrichment (6-mer frequency, TF over GST control); in the assay with ELF5 it was 1.19 fold enrichment (6-mer frequency, TF over GST control). Further, the binding signal with ETV3 was 1.21 fold enrichment (6-mer frequency, TF over GST control); with ETV6, 1.19 fold enrichment (6-mer frequency, TF over GST control).
For the sequence TCGACC, the binding signal with ERF is 1.31 fold enrichment (6-mer frequency, TF over GST control); with ETV3L, 1.33 fold enrichment (6-mer frequency, TF over GST control); with ETS2 it was 1.24 fold enrichment (6-mer frequency, TF over GST control); with SPDEF, 1.37 fold enrichment (6-mer frequency, TF over GST control); with ETV7, 1.21 fold enrichment (6-mer frequency, TF over GST control); with ELF5, 1.28 fold enrichment (6-mer frequency, TF over GST control). The binding signal is 1.27 fold enrichment (6-mer frequency, TF over GST control) with ETV3 and 1.3 fold enrichment (6-mer frequency, TF over GST control) with ETV6.
Consider ATCTTA, for which the binding signal with ERF is 1.1 fold enrichment (6-mer frequency, TF over GST control); in the assay with ETV3L, 1.1 fold enrichment (6-mer frequency, TF over GST control); with ETS2, 1.12 fold enrichment (6-mer frequency, TF over GST control); with SPDEF, 1.12 fold enrichment (6-mer frequency, TF over GST control); in the assay with ETV7 it was 1.18 fold enrichment (6-mer frequency, TF over GST control); in the assay with ELF5, 1.11 fold enrichment (6-mer frequency, TF over GST control). The binding signal with ETV3 is 1.04 fold enrichment (6-mer frequency, TF over GST control); with ETV6, 1.14 fold enrichment (6-mer frequency, TF over GST control).
CTACAC: the binding signal with ERF was 1.31 fold enrichment (6-mer frequency, TF over GST control); with ETV3L, 1.4 fold enrichment (6-mer frequency, TF over GST control); in the assay with ETS2 it was 1.25 fold enrichment (6-mer frequency, TF over GST control); in the assay with SPDEF, 1.39 fold enrichment (6-mer frequency, TF over GST control); with ETV7, 1.25 fold enrichment (6-mer frequency, TF over GST control); in the assay with ELF5, 1.36 fold enrichment (6-mer frequency, TF over GST control). Moreover, the binding signal is 1.39 fold enrichment (6-mer frequency, TF over GST control) in the assay with ETV3 and 1.36 fold enrichment (6-mer frequency, TF over GST control) with ETV6.
ATCTAT: the binding signal in the assay with ERF is 1.12 fold enrichment (6-mer frequency, TF over GST control); in the assay with ETV3L, 1.07 fold enrichment (6-mer frequency, TF over GST control); with ETS2 it was 1.15 fold enrichment (6-mer frequency, TF over GST control); with SPDEF it was 1.17 fold enrichment (6-mer frequency, TF over GST control); in the assay with ETV7, 1.18 fold enrichment (6-mer frequency, TF over GST control); in the assay with ELF5, 1.05 fold enrichment (6-mer frequency, TF over GST control). In addition, the binding signal was 1.12 fold enrichment (6-mer frequency, TF over GST control) with ETV3 and 1.14 fold enrichment (6-mer frequency, TF over GST control) with ETV6.

These data come from PMC7862700, “An all-to-all approach to the identification of sequence-specific readers for epigenetic DNA modifications on cytosine”.
